The record followed here is PubChem BioAssay.

In general, viability refers to a read-out of living cells in per cent, often relative to untreated cells.

Experiment [1] is described as follows: viability loss in pontine glioma line – cell-based, SU-DIPG-XXV, MIPE5.0, CellTiter-Glo, qHTS, dose response (AID 1347065; cut-off not given, nearly all actives have AC50 up to about 26 µM;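 also: cells exposed to compound for 48 hours before ATP readout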). The note with it: CellTiter-Glo ATP luminescence.
The nature of experiment [2]: growth inhibition of DIPG cells – cell-based, MIPE4.0 library, CellTiter-Glo luminescence, qHTS (AID 1347066; cut-off not given, nearly all actives have AC50 up to about 30 µM;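 also: cells exposed to compound for 48 hours before readout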). The note with it: SU-DIPG-VI viability, CellTiter-Glo ATP luminescence.
The nature of experiment [3]: JHH-DIPG-1 glioma cell viability, MIPE5.0 library, CellTiter-Glo luminescence, qHTS (AID 1347067; cut-off not given, nearly all actives have AC50 up to about 26 µM;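 also: cells exposed to compound for 48 hours before readout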). The note with it: JHH-DIPG-1 glioma viability, CellTiter-Glo ATP luminescence.
The nature of experiment [4]: growth inhibition of DIPG cells – cell-based, MIPE5.0 library, qHTS (AID 1347068; cut-off not given, nearly all actives have IC50 up to about 30 µM). The note with it: SU-DIPG-XXV viability. Background: Quantitative high-throughput screening tests each substance at several concentrations.
Experiment [5] in a line: viability loss with induced miR-34 in A549 – imaging, A549 dox-inducible miR-34, nuclei and caspase counts, primary screen (AID 1347080;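 active = compounds whose cell count with miR-34 switched on is under 0.7 times the count with it off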). The note with it: A549 miR-34 inducible, Hoechst nuclei count, 48 h.
The nature of experiment [6]: MELAS cybrid and Rieske KO viability enhancers – cell-based, MELAS cybrids, Rieske KO mouse fibroblasts, CellTiter-Glo, primary screen (AID 1508586;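 active = mean z-score across replicates of 1.96 or higher in either the MELAS or the Rieske mutant cell line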;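 also: z relative to plate mean and SD of compound and empty wells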). The note with it: low glucose. (In general: Cellular ATP, detected with luciferase, serves as a proxy for viable cell number.)
Experiment [7] can be described thus: blockers of cellular phospholipid synthesis – cell-based, LOPAC library, screen 4, primary screen (AID 1347384; call rule not given here). The note with it: animal cells, phospholipid biosynthesis inhibition screen; at 10 µM.
The nature of experiment [8]: compounds altering HSF1 focus formation in cells – imaging, Selleck Cancer Library (AID 1347162; in the data active = plate-normalised HSF1 focus index below about 0.46). The note with it: human cells, HSF1 nuclear foci imaging, at 10 µM; SSMD: measured here: HSF1 foci SSMD mean; cell count: measured here: cell number; plate-normalised HSF1 focus index: stronger effect = lower value.
Experiment [9] is described as follows: drug combination growth inhibition, ovarian cancer – cell-based, oncology-focused library, rucaparib conditional, profiling panel (AID 1508598). The note with it: patient-derived ovarian cancer cells, CellTiter-Glo viability, 144 h, stronger effect = lower value.
Setting [10] is: MELAS cybrid survival, CellTiter-Glo 48 h, stronger effect = higher value.
[11] abbreviates: Rieske KO mouse fibroblast survival, CellTiter-Glo 72 h.

“And” between values parts separate entries of the source, which are not always exact repeats. Equal entries are not always repeated. Results filed as inconclusive are left out. The source made the active and inactive calls.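 The calls were made as follows, unless noted: active = normalized viability below 100% at a tested concentration; inactive = the rest.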

Regarding `CCC[C@H](N[C@@H](C)C(=O)N1[C@H](C(=O)O)C[C@@H]2CCCC[C@@H]21)C(=O)OCC`, the molecule was classed as inactive in [1], in [2], in experiment [3] and in experiment [4]. Moreover, the fold change in experiment [5] (stronger effect = lower value, cell number ratio, induced over uninduced) was 0.917 (inactive) and 0.847 (inactive); in [5] (measured here: relative caspase fold change +Dox/-Dox), 0.846 and 3.59. Moreover, the cell count in [5] (measured here: total cells with miR-34 induction, stronger effect = lower value) is 9000 and 11500; in experiment [5] (measured here: total cells without miR-34 induction), 9820 and 13600. Also, the z-score in experiment [6] (setting [10]) is 0.628 (inactive); in experiment [6] (setting [11]), -0.272.
Turning to `COC(=O)[C@@H]1[C@H]2C[C@H]3c4[nH]c5ccccc5c4CCN3C[C@@H]2CC[C@@H]1O`, the call in experiment [1], in [2], in experiment [3], in experiment [4] and in experiment [7] was inactive. For the same molecule, the z-score in [6] (setting [10]) is 0.194 (inactive) and -0.872 (inactive); in [6] (setting [11]), 0.2 and -0.116.
With `N[C@@H](Cc1ccc(O)c(O)c1)C(=O)O`, the call in [1], in experiment [2], in experiment [3], in [4] and in [7] was inactive. Also, the z-score in [6] (setting [10]) was -0.394 (inactive) and -0.26 (inactive); in experiment [6] (setting [11]), 0.117 and -1.12.
As to `Clc1ccc2nsnc2c1NC1=NCCN1`, the molecule was called inactive in experiment [1], in experiment [2], in [3], in experiment [4] and in experiment [7]. Further, the z-score is -0.43 (inactive) and 0.0544 (inactive) and -0.148 (inactive) in [6] (setting [10]); 0.606 and 0.144 and -1.3 in experiment [6] (setting [11]).
`Cc1ccccc1N1C(=O)c2cc(S(N)(=O)=O)c(Cl)cc2NC1C` (configuration not stated): the molecule was classed as inactive in [1], in [2], in experiment [3], in experiment [4] and in experiment [7]. Besides, the z-score in experiment [6] (setting [10]) was -0.2 (inactive) and 0.948 (inactive); in [6] (setting [11]), 0.325 and -0.0446.
Take `Cc1cnc(NC(=O)C2=C(O)c3ccccc3S(=O)(=O)N2C)s1`: the result in [1], in [2], in experiment [3], in [4] and in experiment [7] was inactive. The z-score in [6] (setting [10]) was -0.282 (inactive) and 0.497 (inactive) and -0.212 (inactive); in experiment [6] (setting [11]), 0.842 and 0.0996 and -0.732.
Regarding `Oc1ccc(C2CNCCc3c2cc(O)c(O)c3Cl)cc1` (configuration not stated), the result in experiment [1], in [2], in experiment [3], in experiment [4] and in experiment [7] was inactive. For the same molecule, the z-score was 0.526 (inactive) and 0.283 (inactive) in experiment [6] (setting [10]); -0.363 and -0.533 in experiment [6] (setting [11]).
Turning to `COc1ccccc1OCC(O)CN1CCN(CC(=O)Nc2c(C)cccc2C)CC1` (configuration not stated), the result in [1], in experiment [2], in [3], in [4] and in experiment [7] was inactive. The SSMD in experiment [8] is 2.29. Also, in [8], the cell count was 7450. The plate-normalised HSF1 focus index in experiment [8] was 1.14 (inactive). In addition, the viability in experiment [9] (at 0.000305 µM, OCI-C5x cells, with rucaparib 10 µM, 100% = cells with rucaparib alone) was 108% (inactive); in experiment [9] (at 0.000305 µM, OCI-C5x cells, without rucaparib), 113% (inactive); in experiment [9] (at 0.000305 µM, OCI-P5x cells, with rucaparib 20 µM, 100% = cells with rucaparib alone), 102% (inactive); in [9] (at 0.000305 µM, OCI-P5x cells, without rucaparib), 108% (inactive); in [9] (at 0.00122 µM, OCI-C5x cells, with rucaparib 10 µM, 100% = cells with rucaparib alone), 114% (inactive); in [9] (at 0.00122 µM, OCI-C5x cells, without rucaparib), 124% (inactive). Further, the viability was 96% (active) in [9] (at 0.00122 µM, OCI-P5x cells, with rucaparib 20 µM, 100% = cells with rucaparib alone); 106% (inactive) in experiment [9] (at 0.00122 µM, OCI-P5x cells, without rucaparib); 115% (inactive) in [9] (at 0.00488 µM, OCI-C5x cells, with rucaparib 10 µM, 100% = cells with rucaparib alone); 113% (inactive) in experiment [9] (at 0.00488 µM, OCI-C5x cells, without rucaparib); 93.5% (active) in experiment [9] (at 0.00488 µM, OCI-P5x cells, with rucaparib 20 µM, 100% = cells with rucaparib alone); 109% (inactive) in experiment [9] (at 0.00488 µM, OCI-P5x cells, without rucaparib). Further, the viability in [9] (at 0.0195 µM, OCI-C5x cells, with rucaparib 10 µM, 100% = cells with rucaparib alone) was 106% (inactive); in experiment [9] (at 0.0195 µM, OCI-C5x cells, without rucaparib), 107% (inactive); in [9] (at 0.0195 µM, OCI-P5x cells, with rucaparib 20 µM, 100% = cells with rucaparib alone), 94.5% (active); in experiment [9] (at 0.0195 µM, OCI-P5x cells, without rucaparib), 108% (inactive); in experiment [9] (at 0.0781 µM, OCI-C5x cells, with rucaparib 10 µM, 100% = cells with rucaparib alone) it was 108% (inactive); in experiment [9] (at 0.0781 µM, OCI-C5x cells, without rucaparib), 114% (inactive). Further, the viability was 101% (inactive) in [9] (at 0.0781 µM, OCI-P5x cells, with rucaparib 20 µM, 100% = cells with rucaparib alone); 106% (inactive) in [9] (at 0.0781 µM, OCI-P5x cells, without rucaparib); 110% (inactive) in [9] (at 0.313 µM, OCI-C5x cells, with rucaparib 10 µM, 100% = cells with rucaparib alone); 118% (inactive) in experiment [9] (at 0.313 µM, OCI-C5x cells, without rucaparib); 94.5% (active) in experiment [9] (at 0.313 µM, OCI-P5x cells, with rucaparib 20 µM, 100% = cells with rucaparib alone); 107% (inactive) in experiment [9] (at 0.313 µM, OCI-P5x cells, without rucaparib). The viability is 102% (inactive) in experiment [9] (at 1.25 µM, OCI-C5x cells, with rucaparib 10 µM, 100% = cells with rucaparib alone); 121% (inactive) in experiment [9] (at 1.25 µM, OCI-C5x cells, without rucaparib); 104% (inactive) in experiment [9] (at 1.25 µM, OCI-P5x cells, with rucaparib 20 µM, 100% = cells with rucaparib alone); 92.6% (active) in experiment [9] (at 1.25 µM, OCI-P5x cells, without rucaparib); 67.5% (active) in experiment [9] (at 5 µM, OCI-C5x cells, with rucaparib 10 µM, 100% = cells with rucaparib alone); 39.4% (active) in experiment [9] (at 5 µM, OCI-C5x cells, without rucaparib). The viability is 49.6% (active) in experiment [9] (at 5 µM, OCI-P5x cells, with rucaparib 20 µM, 100% = cells with rucaparib alone) and 23.6% (active) in experiment [9] (at 5 µM, OCI-P5x cells, without rucaparib).
